According to PubChem BioAssay (EPA / NIEHS):
Inconclusive results are not listed. Active and inactive are the calls of the source. Rule for the calls: active = hit-call score of the fitted dose curve at least 0.9, where 1 is the maximum; inconclusive = response in the unintended direction; inactive = score below 0.9.

Assay: ATG_XTT_Cytotoxicity: Cytotoxicity Assessment in the Attagene TRANS-FACTORIAL HepG2 Assay (AID 2283584);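 for AC50: XTT signal for cell number as viability in transfected HepG2 cells; cells exposed to compound for 24 h before reading; active means loss of viability signal versus DMSO baseline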
Method in brief: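 HepG2 cells transiently transfected with GAL4-UAS multiple reporter units, dosed 24 h; cytotoxicity read by XTT as loss of signal versus DMSO baseline.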
With O=C1C=CC(=O)N1c1cccc(N2C(=O)C=CC2=O)c1 the outcome was “inactive”.
In the case of CC(C)(c1ccc(Oc2ccc(N)cc2)cc1)c1ccc(Oc2ccc(N)cc2)cc1, the AC50 is reported as 48.6 µM (active).
In the case of CCCCCCCC(OC)OC, the outcome is reported as “inactive”.
For CCCCCCCCC1CCC(=O)O1 (stereo unspecified), the outcome was “inactive”.
In the case of CC(C)[C@@H]1CC[C@@H](C)C[C@H]1O, the outcome is reported as “inactive”.
With CC1CCC(CO)CC1 (stereo unspecified) the outcome was “inactive”.
In the case of CC[N+](CC)(CC)Cc1ccccc1, the outcome is reported as “inactive”.
In the case of O=C(NCc1ncc(C(F)(F)F)cc1Cl)c1c(Cl)cccc1Cl, the outcome is reported as “inactive”.

Assay: TOX21_p53_BLA_p2_viability: Viability Assessment in the Tox21 HCT-116 p53 Agonism Beta-lactamase Assay, Phase 2 (AID 2283591);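 note: compound exposure lasted 16 h at 37 °C; actives lower the ATP signal meaning cytotoxicity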
Method in brief: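 HCT-116 p53-bla cells (4000/well) rested 5 h at 37C, then received compounds in DMSO (217-fold dilution) for 16 h at 37C, 5% CO2. After the CCF4 read, CellTiter-Glo was added; ATP luminescence was read after 30 min at room temperature.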
For CC(=O)Nc1ccc(S(N)(=O)=O)cc1, the outcome was “inactive”.
With CCCCCCCCCCCCCCCC(=O)OC the outcome was “inactive”.
For CCCCCCCCC1CCC(=O)O1 (stereo unspecified), the outcome was “inactive”.
